We go through two compounds from the supplement of paper PMC4206461.

The test system of this assay is Pseudomonas aeruginosa PA14 dppBCDF deletion mutant. Kind of assay: respiration area under curve with compound as sole nitrogen source, 24 h (OmniLog AUC (arbitrary units)); higher = more respiration / better utilisation as nitrogen source; extreme values may be limits of the assay. The procedure: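 Biolog Phenotype MicroArray plates PM6-PM8: each di/tripeptide is the sole nitrogen source. Tetrazolium reduction was read in the OmniLog every 15 min for 24 h at 37°C and summarised as area under the respiration curve (arbitrary units). Values below 2000 count as no respiration. Strain is the dipeptide ABC transporter deletion mutant.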
For the compound `CC(C)C[C@H](NC(=O)CNC(=O)CN)C(=O)O` (plate: PM8), the “respiration area under curve” value is 0 (inactive).
For `CC(C)C[C@@H](NC(=O)CNC(=O)CN)C(=O)O` (plate: PM8), the “respiration area under curve” value is 4.75 (inactive).
